# How the values were obtained:
# Assay type in all cases: functional
# Plasmodium falciparum [1] = experiment: GSK_TCMDC: Inhibition of Plasmodium falciparum 3D7 in whole red blood cells, using parasite LDH activity as an index of growth. Test compounds present at 2uM
# Plasmodium falciparum [2] = experiment: GSK_TCMDC: Inhibition of Plasmodium falciparum Dd2 in whole red blood cells, using parasite LDH activity as an index of growth. Test compounds present at 2uM
# HepG2 = experiment: GSK_TCMDC: Percent inhibition of human HepG2 cell line. Test compounds present at 10uM.
Structure (SMILES),Inhibition (Plasmodium falciparum [1]),Inhibition (Plasmodium falciparum [2]),Inhibition (HepG2)
Cc1cc(OCCCN2CCN(CCN3CCOCC3)CC2)ccc1NC(=O)COc1ccc(Cl)cc1C(=O)c1cc(Cl)cc(C#N)c1,99%,78%,30%
O=C(/C=C/c1ccc(Cl)c(Cl)c1)NC1CCC(CN2CCC(Cc3c[nH]c4ccccc34)CC2)CC1 (stereo not drawn),100%,9%,25%
Nc1nccc2ccc(-c3ccc4nccn4c3)cc12.O=C(O)C(F)(F)F,100%,100%,15%
N=c1[nH]c2cccc3ccc4cccc1c4c32,100%,69%,26%
C=CCC(C(=O)Nc1ccnc2ccc(OC)cc12)C1CCN(CCCCCCC)CC1 (stereo not drawn),86%,84%,20%
O=C(/C=C/c1ccc(Cl)c(Cl)c1)NCCCCCN1CCCN(C(=O)Nc2cc(Cl)cc(Cl)c2)CC1,96%,4%,53%
O=C(Nc1nccs1)c1cc(-c2cccnc2)nc2ccc(Br)cc12,100%,79%,7%
O=C(N[C@H]1CCN(Cc2ccc(OC3CCN(Cc4ccccc4)CC3)c(Cl)c2)C1)c1ccc(Cl)c(Cl)c1.O=C(O)C(F)(F)F,99%,11%,59%
CC(C)N(Cc1ccc(-c2ccc(C(F)(F)F)cc2)cc1)C(=O)Cn1c(CCc2cccc(F)c2F)cc(=O)c2ccc(CCCN3CCCCC3)cc21.O=C(O)C(O)C(O)C(=O)O,100%,82%,99%
Cc1ccc(-c2cc(C(=O)Nc3ccc(S(=O)(=O)N4CCOCC4)cc3)[nH]n2)c(O)c1C,91%,45%,18%
COc1ccc(OCCCN2CCN(CC(c3ccc(F)cc3)N3CCN(C(C)C)CC3)CC2)c2ccccc12.O=C(O)C(F)(F)F (stereo not drawn),100%,32%,30%
O=C(NCCCCN1CCC(c2nc3ccccc3s2)CC1)c1cc2ccccc2[nH]1,86%,64%,43%
O=C(COc1ccc(C(=O)c2ccccc2)cc1)Nc1nccs1,94%,18%,0%
Cc1cnc2ccc(NS(=O)(=O)c3sc4ccc(Cl)cc4c3C)cc2c1N1CCNCC1.Cl,99%,0%,0%
CN1CCN(CCCN(Cc2cccc(-c3ccc(CNCCc4ccccc4)cc3)c2)C(=O)c2cccs2)CC1.O=C(O)C(F)(F)F,100%,97%,86%
CCC1CCc2cc(N)cc(-c3nc4c(c(C)nn4CC)c(=O)[nH]3)c2O1 (stereo not drawn),86%,42%,0%
COc1cccc(CCc2c(CCNCCCCCCNCCc3ccccc3)ccc(OC)c2OC)c1.Cl,100%,69%,100%
COc1ccc(Br)cc1/C=C/C(=O)Nc1ccc2c(c1)CCCN(C)C2,84%,10%,8%
Cl.O=S(=O)(Nc1cc2c(cc1OCc1ccccc1)CCN(C1CCC1)CC2)c1ccc(-c2ccc(Cl)cc2)cc1,92%,12%,18%
Cc1cc(NCC(c2ccccc2)c2ccccc2)nc(NCC2CCCCC2)n1,100%,93%,12%
CC(=O)c1ccccc1OCCSc1nnc(Cc2cccs2)n1C1CCCCC1,87%,1%,19%

Structure (SMILES),Inhibition (Plasmodium falciparum [1]),Inhibition (Plasmodium falciparum [2]),Inhibition (HepG2)
CSC1=NC(=Nc2ccccc2C)C2(CCC(C(C)(C)C)CC2)N1c1ccccc1Cl.I (stereo not drawn),96%,89%,3%
O=C(/C=C/c1ccc(-c2nc3ccc(Cl)cc3[nH]2)cc1)NCc1cccc(F)c1,99%,68%,1%
O=C(NCC1CCN(Cc2ccsc2)C1)c1cc(-c2cccc(C(F)(F)F)c2)cs1.O=C(O)C(F)(F)F (stereo not drawn),98%,15%,37%
CCN(CC)Cc1cccc(-c2cc3c(-c4ccc(C(=O)O)c(C(C)C)c4)ccnc3[nH]2)c1OC.O=C(O)C(F)(F)F,99%,99%,57%
Cc1cc2cc(-c3ccc(CN)cc3)ccc2nc1N,92%,8%,18%
O=C(NCCCCCN1CCC(c2c[nH]c3ccccc23)CC1)Nc1cccc(C(F)(F)F)c1,97%,11%,51%
COc1ccc(CC(=O)NC(CCCN2CCC(c3ccccc3)CC2)c2ccc(Cl)c(Cl)c2)cc1OC (stereo not drawn),82%,57%,28%
COCCN1CCC(C(=O)NCC(C)(C)c2nc(-c3ccc(Br)c(O)c3)c(-c3ccncc3)[nH]2)CC1.Cl,99%,6%,0%
CCC1CN2CCc3c([nH]c4ccc(OC)cc34)C2CC1CC1NCCc2cc(OC)c(OC)cc21.Cl (stereo not drawn),100%,21%,17%
Cl.O=c1cc(NCCCNCc2cc(Br)cs2)[nH]c2ccccc12,85%,5%,11%
CCN(CC)CCN(Cc1ccc(-c2ccc(C(F)(F)F)cc2)cc1)C(=O)c1ccc(-c2ccc(C#N)cc2)cc1,89%,31%,38%
O=c1cc(NCCCN(Cc2ccccc2)Cc2ccccc2)[nH]c2ccccc12,100%,93%,7%
CNCCNCc1cccc(-c2ccc(-c3nc4ccccc4[nH]3)cc2)c1.O=C(O)C(F)(F)F,99%,27%,13%
OC(CNc1ccnc(Nc2ccc(Cl)cc2)n1)c1ccc(C(F)(F)F)cc1 (stereo not drawn),100%,94%,0%
CC(C)C[C@@H](CNC[C@H](CC(C)C)NC(=O)OC(C)(C)C)NC(=O)OC(C)(C)C,88%,58%,4%
O=C(c1ccccc1)N1COCC(CCN2CCC(N3CCCC3)CC2)(c2ccc(Cl)c(Cl)c2)C1 (stereo not drawn),83%,9%,18%
COc1cc2nc(Nc3ccc(Oc4ccccc4)cc3)nc(Nc3ccc(Oc4ccccc4)cc3)c2cc1OC,95%,45%,5%
Cc1cccc2nc(-c3ccc(-c4ccc(CNCc5ccc(CN)cc5)cc4)cc3)[nH]c12.O=C(O)C(F)(F)F,100%,46%,14%
Cc1cccc2nc(-c3cccc(-c4cccc(C(=O)NCc5nccn5C)c4)c3)[nH]c12,99%,50%,22%
NC(=O)C1Cc2ccccc2CN1CC(=O)Nc1ccccc1Sc1ccccc1 (stereo not drawn),100%,99%,5%
COc1c(C2CCN(CCCCNC(=O)c3ccc(-c4ccc(C(F)(F)F)cc4)c(C(=O)OC(C)C)c3)CC2)ccc2c1CCCC2,90%,30%,24%

Structure (SMILES),Inhibition (Plasmodium falciparum [1]),Inhibition (Plasmodium falciparum [2]),Inhibition (HepG2)
COC(=O)c1cccc(CNCc2ccc(-c3ccc(-c4nc5cc(F)ccc5[nH]4)s3)cc2)c1.O=C(O)C(F)(F)F,100%,82%,4%
O=C(Nc1cc(Cl)cc(Cl)c1)c1cc(Cl)c(=O)n(Cc2cccc(Cl)c2)c1,100%,62%,8%
O=C(/C=C/c1ccc(Cl)c(Cl)c1)NCCCCCN1CCC(c2cn[nH]c2-c2ccccc2)CC1,85%,0%,28%
Cc1ccc(Nc2ccnc3ccc(C(F)(F)F)cc23)cc1O.O=C(O)C(F)(F)F,100%,69%,23%
Cc1cccc(C)c1CNc1cccc(-c2nc(C)c(C)[nH]2)c1.Cl,99%,44%,58%
COc1ccc(C=NNc2nc(O)cc(-c3ccccc3)n2)cc1OC,92%,93%,22%
Cl.O=c1cc(NCCCNCc2sc(Br)c(Br)c2Br)[nH]c2ccccc12,90%,38%,0%
O=S(=O)(Nc1ccc(CCN2CCC(N3CCCCC3)CC2)cc1)c1ccccc1C(F)(F)F,95%,8%,9%
Cc1cc(N[C@@H](Cc2ccccc2)C(=O)Nc2ccccc2)nc(NCCc2ccccn2)n1.O=C(O)C(F)(F)F,97%,50%,0%
O=C(NOCCOc1ccccc1)c1ccccc1,98%,0%,0%
COc1cc2nc(N3CCC(CNC(=O)c4ccc(-c5ccc(C(=O)N(C)C)cc5OCCN(C)C)cc4)CC3)nc(N)c2cc1OC,95%,0%,0%
CC(C)(C)c1ccc(-c2csc(NC(=O)CC(c3ccccc3)c3ccccc3)n2)cc1,86%,64%,3%
Cc1cc(N2CCOCC2)nc(Nc2ccc(NC(=O)c3cccc4ccccc34)cc2)n1,95%,11%,44%
COc1ccc(-c2nc(NC(=O)CS(=O)(=O)c3ccc(C)cc3)sc2C)cc1,100%,94%,56%
N#CC(NC(=O)C=Cc1ccccc1)c1ccccc1 (stereo not drawn),95%,3%,3%
CC(C)C[C@H](NC(=O)c1cc2ccccc2s1)C(=O)N[C@H]1CCN(Cc2ccc(I)c(OCCN3CCCC3)c2)C1.O=C(O)C(F)(F)F,92%,88%,3%
CC(C)(CC1CCCCC1)NC(=O)[C@H](CC1CCCCC1)Nc1ccc(C#N)c2ccccc12.O=C(O)C(F)(F)F,98%,52%,14%
O=C(O)C(F)(F)F.O=S(=O)(NCCN1CCCC1)c1ccc(-c2cccc(CNCCc3cccs3)c2)s1,99%,44%,39%
COc1ccc2nccc([C@@H](O)CN3CCC(NCCNc4cccc(F)c4)CC3)c2c1.CS(=O)(=O)O,98%,73%,11%
